This is a sample that favours compounds with a hit; in the whole collection about 5.5% have one here.
RORgamma inh – blocks mouse ROR gamma transcriptional activity; P51450; Drosophila S2 Gal4-RORgamma UAS-luciferase reporter, 20 h; Potency, µM (highest dose often 53.6 µM), most hits filed as inhibitors; actives 5.4% (n = 310,000); AID 2551; further: nearly all actives have a fitted effect of over 60% in size
Target sequence (P51450 whole entry, looked up, the tested form may be a part): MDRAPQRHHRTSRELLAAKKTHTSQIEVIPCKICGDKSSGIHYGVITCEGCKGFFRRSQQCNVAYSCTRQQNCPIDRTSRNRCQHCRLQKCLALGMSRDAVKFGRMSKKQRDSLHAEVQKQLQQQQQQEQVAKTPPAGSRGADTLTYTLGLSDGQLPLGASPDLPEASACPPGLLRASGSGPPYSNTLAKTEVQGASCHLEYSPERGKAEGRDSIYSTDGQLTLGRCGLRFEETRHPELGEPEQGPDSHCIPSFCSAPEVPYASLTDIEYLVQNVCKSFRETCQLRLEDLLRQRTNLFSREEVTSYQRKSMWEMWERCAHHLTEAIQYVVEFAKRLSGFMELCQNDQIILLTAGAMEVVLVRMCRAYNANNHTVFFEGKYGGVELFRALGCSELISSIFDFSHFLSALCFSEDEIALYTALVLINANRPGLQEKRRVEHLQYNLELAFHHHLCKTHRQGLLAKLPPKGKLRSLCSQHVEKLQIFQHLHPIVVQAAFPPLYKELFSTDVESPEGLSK
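A Gal4/UAS one-hybrid system in insect cells: metallothionein-promoter Gal4–ROR gamma fusion plus Photinus luciferase reporter. Copper sulfate 700 uM final, 20 hr ambient incubation, luminescent detection after 10 min with reagent.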
Six1-Eya2 inh – blocks human Six1 binding to Eya2 | AlphaScreen GST-Six1/His-Eya2 binding, biochemical; stronger effect = lower value | activity change, % (concentration not given with the values) | actives 0.56% (n = 360,000) | AID 651725; in the data active means activity change below about -65%; inconclusive means mostly about -30% to -63%
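Compounds are tested against tagged Six1 and Eya2 proteins bridged by glutathione donor and nickel acceptor beads; after a one-hour incubation at 37 °C without light, AlphaScreen emission is recorded.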
CBFb-RUNX1 inh – blocks binding between human CBF-beta and RUNX1; AID 1477; 230,000 tested, under 10 active; AlphaScreen CBFb-His/RUNX1-biotin binding, biochemical; Potency, µM (series often up to 59.8 µM), usual class: inhibitors
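CBFb-His/RUNX1-biotin, 30 nM each, preincubated 20 min RT; compound 15 min RT; Ni + streptavidin beads 50 ng each, 90 min RT; AlphaScreen read.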
MBNL1-CUG inh – MBNL1-poly(CUG) RNA binding inhibition; Q9NR56; TR-FRET MBNL1-His/biotin-(CUG)12 binding, 665/545 ratio; Potency, µM (series often up to 57.5 µM), most hits filed as inhibitors; actives 0.036% (n = 280,000); AID 2675; active means well fitted inhibition curve with a large enough effect in the signal ratio, with a control signal flat, not every such curve was filed as active; inconclusive means small, poorly fitted or top-dose-only effect, or effect the other way, or a change in a side signal; inactive means no such curve, though single readings can be large or run the other way; the % refers to the signal ratio
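Compound titration spanned 92 nM–58 uM against the MBNL1-His/biotin-(CUG)12 complex. After 60 min at room temperature with 5 nM streptavidin-XL665 and 0.055 ng/ul terbium anti-His, ratiometric 665/545 nm emission (Ex 340 nm) normalized to controls.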
VP16 counter – Gal4-VP16 reporter inhibition counter-screen | Potency, µM (highest dose often 53.6 µM), hits mostly inhibitors | actives 3.5% (n = 310,000) | AID 2546 | Drosophila S2 Gal4-VP16 UAS-luciferase, luminescence, 20 h;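 further: Gal4-VP16 expression switched on by copper sulfate through the metallothionein promoter; nearly all actives have a fitted effect of over 50% in size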
CtBP-E1A inh – CtBP/E1A binding inhibition; AlphaScreen GST-E1A/His-CtBP binding, 1536-well; stronger effect = lower value; activity change, % (test concentration not listed); actives 0.49% (n = 340,000); in the data active means activity change below about -65%; inconclusive means mostly about -30% to -63%
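Protein mix (5X: 125 nM each GST-E1A, His-CtBP) was incubated with pinned compound 2 h at 37 deg C in dark, in 50 mM Tris pH 8.0 buffer with 300 mM NaCl. Glutathione donor and nickel acceptor beads followed; AlphaScreen signal read after 1 h.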
Numbers stand for hits; . = inactive; ? = inconclusive; / = not tested or not shown; [ ] = remark or other dose. Unless noted, the call rests on the fitted dose curve; in most records, active means well fitted curve in the direction sought with a large enough effect; inconclusive means small, poorly fitted or top-dose-only effect, or another doubt; inactive means no such curve, though single readings can be large; an effect the other way counts as inactive or inconclusive.

SMILES	RORgamma inh	Six1-Eya2 inh	CBFb-RUNX1 inh	MBNL1-CUG inh	VP16 counter	CtBP-E1A inh
CCc1nc2ccc(C(=O)Nc3cccc(OCC(=O)N(C)C)c3)cn2c1N(C)Cc1ccc(OC)cc1	/	.	/	/	/	.
Cc1cccc(Nc2nc(-c3ccc(O)c(O)c3)cs2)n1	4.5µM	.	/	.	5.6µM	.
Cc1[nH]c2ccccc2c1CN1CCc2ccccc2C1	11.2µM	.	.	.	?	.
COc1ccc(/C=N/NC(=S)Nc2cccc(C(=O)O)c2)cc1OC	?	.	.	?	.	.
CCOc1ccc(N2C(=O)CC(Sc3nc4ccc(OCC)cc4s3)C2=O)cc1 (stereo unspecified)	/	.	/	/	/	.
C[C@@H]1CC[C@]2(C(=O)O)CC[C@]3(C)C(=CCC4[C@@]5(C)C[C@@H](O)[C@H](O)[C@@](C)(CO)C5[C@H](O)C[C@]43C)C2[C@H]1C (stereo partly specified)	?	/	.	/	?	/
COc1ccccc1/C=C/C(=O)NCCC1=CCCCC1	.	.	.	.	.[10 µM]	.
COc1ccc(Cc2nnc(NN)[nH]c2=O)cc1OC	.	-91	/	.	.	.
CC(=O)Nc1sc(C)c(C)c1C(=O)OCC(=O)Nc1ccccc1C(F)(F)F	/	.	/	/	/	.
Cc1ccc(C)c(NC(=O)c2cc(-c3ccccc3)nn2-c2ccccc2)c1	.	.	.	.	22µM	.
CSCC[C@H](NC(=O)CN)C(=O)N[C@@H](CC(=O)O)C(=O)N[C@@H](CO)C(=O)N[C@@H](CC(C)C)C(=O)N[C@@H](C)C(=O)N[C@@H](Cc1ccccc1)C(=O)N[C@@H](CO)C(=O)NCC(=O)NCC(=O)N[C@@H](CC(C)C)C(N)=O	.	/	.	/	.	/
Cc1c(C(=O)NN)sc(-c2ccccc2)c1C#N	10µM	.	.	.	?	.
CCCCC(=O)Nc1nnnn1CCC	14.1µM	.	.	.	?	.
CCCCC[C@H](O)/C=C\[C@H]1[C@H](C/C=C\CCCC(=O)O)[C@@H](O)C[C@H]1O (tested in a mixture with another compound)	.	/	.	/	.	/
CCOC(=O)Nc1cccc(Cl)c1C	.	.	.	.	.	.
Cc1ccccc1Cn1c(O)c(N=NC(=S)Nc2ccccc2F)c2ccccc21	2.5µM	?	?	.	?	/
CCOc1ccc(CN2CCN(CCCc3ccccc3)CC2CCO)cc1 (stereo unspecified)	.	.	/	.	.	.
COc1ccc(CCNC(=S)NCCc2ccc(OC)c(OC)c2)cc1OC	.	.	.	.	.	.
O=[N+]([O-])c1cccc(NC(=S)NCCc2ccccc2)c1	.	.	.	?	?	.
O=C(NN(c1ccccc1)c1ccccc1)c1ccccc1F	.	.	/	.	.	.
O=C(/C=C/c1cccs1)Nc1ccncc1	.	.	.	/	.	.
CC(Sc1cccc[n+]1[O-])C(=O)Nc1cccc([N+](=O)[O-])c1 (stereo unspecified)	.	.	.	?	.	.
CCC(=O)N[C@@H]1Cc2ccccc2[C@@H](c2ccccc2)C1	.	/	.	/	8.9µM	/
COCCCn1c(=O)c2sccc2n2c(CCCC(=O)NCc3ccccc3)nnc12	.	.	/	.	.	.
COc1ccc(NC2=NC3(CCCCC3)N=C(N)N2)cc1	.	.	.	.	.	.
SMILES	RORgamma inh	Six1-Eya2 inh	CBFb-RUNX1 inh	MBNL1-CUG inh	VP16 counter	CtBP-E1A inh
COc1ccc(CCC(=O)NCCS(=O)(=O)N2CCN(c3ccccc3OC)CC2)cc1	.	.	/	.	?	.
COc1ccc(N(CC(=O)Nc2ccccc2OC)S(=O)(=O)c2ccc(OC)c(OC)c2)cc1	.	.	/	.	.	.
O=C(/C=C/c1cccs1)c1ccc(N2CCOCC2)cc1	7.94µM	.	.	.	14.1µM	/
O=C(NCCCc1ccccc1)c1ccccc1	.	.	.	.	.	.
COc1cccc(Cn2c(=O)c(CCc3ccccc3)nc3cncnc32)c1	.	/	/	/	.	/
Cc1cccc(NC(=S)N(Cc2ccco2)C(C)c2cccs2)c1 (stereo unspecified)	14µM	.	.	.	?	.
Cc1cnccc1CN(C)Cc1cn(C)nc1-c1cccc(Cl)c1	.	.	.	.	.	.
Nc1ccccc1C(=O)NN=Cc1cccnc1	/	.	/	/	/	.
CCCCNC(=O)c1nc(C2CCN(S(=O)(=O)c3c(F)cccc3F)CC2)oc1-c1cccc(C(F)(F)F)c1	/	.	/	/	/	.
COC(=O)c1cc(O)cc(OC)c1Oc1cc(C)cc(O)c1C(=O)O	.	?	/	?	7.1µM	.
COc1ccc(CN2CCC[C@]3(N[C@H](c4ccc(C)cc4)[C@@H]4C(=O)N(C)C(=O)[C@@H]43)C2=O)cc1	/	.	/	/	/	.
CCc1nc2ccc(C(=O)NCCC(C)C)cn2c1N(C)Cc1ccc(OC)cc1	/	.	/	/	/	.
O=c1c2c([N+](=O)[O-])cc([N+](=O)[O-])cc2sn1Cc1ccccc1	7.1µM	.	/	?	4.5µM	.
c1ccc(Cn2c(CN3CCCC3)nc3ccccc32)cc1	14µM	.	.	.	?	.
COc1ccc2c(c1)C(=O)CC(c1ccc(OC)c(OC)c1)O2 (stereo unspecified)	.[1.91 µM]	.	/	.	.	.
CCCCn1c(SCC(=O)Nc2cccc(OC)c2)nc2ccc(N3CCOCC3)cc2c1=O	5µM	.	.	.	13µM	.
Cc1ccc2nc(SCC3CCCCO3)[nH]c2c1 (stereo unspecified)	5.6µM	.	.	.	6.3µM	.
CCNC(=O)CSc1nnc(-c2cc(-c3ccc(Cl)cc3)nc3ccccc23)o1	0.199µM	.	.	?	?	.
Cc1cc(OCc2ccc(C(=O)NN=C3CCCC3)cc2)ccc1Cl	.	.	.	.	.	.
Cc1ccc(-c2nnc(-c3ccccc3)o2)cc1	?	.	.	?	10µM	.
Cc1ccc(Cn2cc(/C=N/Nc3ccc([N+](=O)[O-])cn3)c3ccccc32)cc1	11.2µM	.	.	.	7.94µM	.
COc1cccc(C(=O)NC(=S)NCc2ccco2)c1	14.1µM	.	.	.	?	.
O=C(C[C@H]1C[C@H](C(=O)N2CCCCC2)[C@@]2(CCc3ccccc3)c3[nH]c4ccc(Cl)cc4c3CCN2C1=O)NCc1cccc(C(F)(F)F)c1	/	.	/	/	/	.
COc1cc(OC)c(OC)cc1/C=C/c1cc(C(=O)O)c2ccccc2n1	.	.	.	.	.	/
COc1ccc(-c2nnc(NC(=O)Cc3ccccc3)o2)cc1	1.6µM	?	/	.	2.8µM	/
COc1ccc(-c2cnnc(N/N=C/c3ccc(C)o3)n2)cc1	5µM	.	.	?	.	.
O=C(c1ccccc1)c1nn(-c2ccc(Cl)cc2)c(=O)cc1C(F)(F)F	?	.	.	?	?	?
COc1cc2c(cc1CC=C(C)C)C(=O)C[C@@H](c1ccc(O)cc1)O2	.	/	.	/	11µM	/
CCCNC(=O)c1cc(C2CCCN(C(=O)C3CCCCC3)C2)on1 (stereo unspecified)	/	.	/	/	/	.

Assay outcomes as filed in PubChem BioAssay.
